From PubChem BioAssay (NCI)
The panel holds about 83,000 compounds, 20% with a hit somewhere; the sample as a whole holds those more often.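 Interpretation: 100, growth as untreated; towards 0, rising growth inhibition; 0, no net growth; 0 to -100, cell death. Compounds scoring below 10 were considered active.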 Activity calls are given as the source filed them.

The compounds below were run on OVCAR-3 ovarian (assay: NCI-60 one-dose screen, 48 h (100 = growth as untreated, 0 = no growth, -100 = all killed)). Settings: 10 µM.

Structure (SMILES) | growth
COc1cccc(-c2nc3sccn3c2-c2cccc(S(C)(=O)=O)c2)c1 | 113% (inactive)
COc1cc(CNC(=O)C2CSC3(C)c4ccccc4C(=O)N23)cc(OC)c1OC (stereo unspecified) | 112% (inactive)
COc1cc2cc(Oc3ccc(NC(=O)c4ccc(Cl)c(C(F)(F)F)c4)cc3)c(C)nc2cc1OC | 0% (active)
CN(C)CCCSc1ccccc1NC1=C(Cl)C(=O)C(Nc2ccccc2SCCCN(C)C)=C(Cl)C1=O | -93% (active)
COc1ccc(-c2cc(-c3ccc(Cl)cc3)nc(SCCCCCCC(=O)NO)n2)cc1OC | 75.5% (inactive)
O=C(NCCNC(=O)c1ccc(F)cc1)Nc1ccc(-n2cc(-c3ccncc3)c(-c3ccc(Cl)c(O)c3)n2)cc1 | 3.59% (active)
Cc1ccc(Cl)cc1NC(=O)CCl | 99% (inactive)
Nc1ncc(-c2cnn(C3CCNCC3)c2)cc1-c1nc2ccccc2o1 | -62.4% (active)
O=C(CCCSc1nc(-c2ccccc2)cc(-c2ccc(Cl)cc2)n1)NO | 7.27% (active)
COc1ccc2nc3cc(Cl)ccc3c(Nc3cc(CN4CCCC4)c(O)c(CN4CCCC4)c3)c2n1 | 23.9% (inactive)
CN(C)CCOc1cccc(-c2nc3sccn3c2-c2ccnc(S(C)(=O)=O)n2)c1 | 93.6% (inactive)
Cc1ccc(C(=O)C2C(=O)C3CCC2C3)cc1 (stereo unspecified) | 107% (inactive)
COc1cc(-c2csc(NC(=O)Nc3cc(C(F)(F)F)cc(C(F)(F)F)c3)n2)cc(OC)c1OC | -3.97% (active)
O=C(CNc1nnc(-c2cccnc2SCc2ccccc2)s1)Nc1nc(Cl)cc(Cl)n1 | 106% (inactive)
O=C(O)c1ccc(-n2cc(CNc3ccc(Oc4ccccc4)cc3)c(-c3ccccc3)n2)cc1 | 86.9% (inactive)
C/C=C/C1=CN2C(=O)c3cc(OC4OC(C)C(NC)C(C)(O)C4O)c(C)c(O)c3N=C[C@@H]2C1 (stereo partly specified) | -4.33% (active)
COc1ccc(/C(C#N)=C/c2ccccc2OC)cc1 | 25.8% (inactive)
O=S(=O)(O)c1ccc(Cl)cc1 | 103% (inactive)
N#CCc1csc(Cc2ccccc2)n1 | 106% (inactive)
O=C(/C=C/C=C/c1c(C2CC2)nc2ccccc2c1-c1ccc(F)cc1)c1cccs1 | -2.17% (active)
N#CC1=C(N)Oc2cc(N)ccc2C1c1cccnc1 (stereo unspecified) | 96.6% (inactive)
O=C(Cn1cc(CO)nn1)Nc1nc2ccccc2s1 | 101% (inactive)
CCn1c(SCCc2ccccc2)nnc1-c1nn(-c2ccc(Cl)cc2Cl)c(-c2ccc(Cl)cc2)c1C | 69.1% (inactive)
Cc1cc(C(C#N)c2ccc(Cl)cc2)c(Cl)cc1NC(=O)c1cc(I)cc(I)c1O (stereo unspecified) | 32.6% (inactive)
Cn1cnc([N+](=O)[O-])c1/C=C1\Oc2ccc(Br)cc2C1=O | 99.7% (inactive)
Cc1cc(Cl)ccc1Nc1nc(C(F)(F)F)ccc1C(=O)N/N=C/c1c(Cl)cccc1Cl | -2.74% (active)

Each compound was assayed on HS 578T breast in the same assay as above. Settings: 10 µM.

Structure (SMILES) | growth
NC(CSC(c1ccccc1)(c1ccccc1)c1cccc2ccccc12)C(=O)O (stereo unspecified) | 92.5% (inactive)
CC(=O)[C@H]1CC[C@]2(C)[C@@H]1CC[C@@H]1[C@@]3(C)CC(CCC#N)(CCC#N)C(=O)C(C)(C)[C@@H]3CC[C@]12C | 90.5% (inactive)
NC1=NC(c2ccc(Cl)cc2)C2=C(N1)/C(=C/c1ccc(Cl)cc1)CCC2 (stereo unspecified) | 100% (inactive)
C/C(=N\O)c1ccc(NC(=O)CSc2nnc(-c3ccccc3)n2-c2ccccc2)cc1 | 62.5% (inactive)
NC1=CC(=O)C(=O)c2cccnc21 | 77.5% (inactive)
C[n+]1c2ccccc2nc2ccccc21 | -12.1% (active)
COc1cc(-c2nn(-c3ccc(NC(=O)NCCNS(=O)(=O)c4ccc(F)cc4)cc3)cc2-c2ccncc2)ccc1Cl | 21.6% (inactive)
O=C(CSc1nccc(Nc2cccc3ccccc23)n1)c1ccc(Cl)cc1 | 99.7% (inactive)
CCCCCCCCCCOC(c1ccccc1)c1ccccc1 | 99.7% (inactive)
O=C1/C=C/[C@@H](O)[C@@H]2C[C@@H](O)C[C@H]2/C=C/CCC[C@H](CCc2ccc(C(F)(F)F)cc2)O1 | 27.8% (inactive)
O=C(O)c1cn(C2CC2)c2cc(N3CCN(C(=O)c4cc(-c5ccc(Cl)cc5)nc5ccccc45)CC3)c(F)cc2c1=O | 94% (inactive)
CN(C)CCC1(c2ccccc2)CCN(C)C1=O (stereo unspecified) | 108% (inactive)
COc1ccc(Nc2cnc3cc(NS(=O)(=O)c4ccc(C)cc4)ccc3n2)cc1 | 82.7% (inactive)
COc1cc(-c2nn(-c3cccc(NC(=O)CCNc4ccc(N5CCOCC5)cc4)c3)cc2-c2ccncc2)ccc1Cl | 29.7% (inactive)
COc1cccc(-c2nc3sccn3c2-c2cccc(S(C)(=O)=O)c2)c1 | 99.3% (inactive)
COc1cc(CNC(=O)C2CSC3(C)c4ccccc4C(=O)N23)cc(OC)c1OC (stereo unspecified) | 94.1% (inactive)
COc1cc2cc(Oc3ccc(NC(=O)c4ccc(Cl)c(C(F)(F)F)c4)cc3)c(C)nc2cc1OC | 41.6% (inactive)
CN(C)CCCSc1ccccc1NC1=C(Cl)C(=O)C(Nc2ccccc2SCCCN(C)C)=C(Cl)C1=O | 87.1% (inactive)
COc1ccc(-c2cc(-c3ccc(Cl)cc3)nc(SCCCCCCC(=O)NO)n2)cc1OC | 63.7% (inactive)
O=C(NCCNC(=O)c1ccc(F)cc1)Nc1ccc(-n2cc(-c3ccncc3)c(-c3ccc(Cl)c(O)c3)n2)cc1 | 16.6% (inactive)

Structure (SMILES) | growth
Cc1ccc(Cl)cc1NC(=O)CCl | 94.2% (inactive)
Nc1ncc(-c2cnn(C3CCNCC3)c2)cc1-c1nc2ccccc2o1 | -14.7% (active)
O=C(CCCSc1nc(-c2ccccc2)cc(-c2ccc(Cl)cc2)n1)NO | 50.9% (inactive)
COc1ccc2nc3cc(Cl)ccc3c(Nc3cc(CN4CCCC4)c(O)c(CN4CCCC4)c3)c2n1 | 15.5% (inactive)
CN(C)CCOc1cccc(-c2nc3sccn3c2-c2ccnc(S(C)(=O)=O)n2)c1 | 86.4% (inactive)
Cc1ccc(C(=O)C2C(=O)C3CCC2C3)cc1 (stereo unspecified) | 106% (inactive)
COc1cc(-c2csc(NC(=O)Nc3cc(C(F)(F)F)cc(C(F)(F)F)c3)n2)cc(OC)c1OC | 31.2% (inactive)
O=C(CNc1nnc(-c2cccnc2SCc2ccccc2)s1)Nc1nc(Cl)cc(Cl)n1 | 130% (inactive)
O=C(O)c1ccc(-n2cc(CNc3ccc(Oc4ccccc4)cc3)c(-c3ccccc3)n2)cc1 | 105% (inactive)
C/C=C/C1=CN2C(=O)c3cc(OC4OC(C)C(NC)C(C)(O)C4O)c(C)c(O)c3N=C[C@@H]2C1 (stereo partly specified) | -11.6% (active)
COc1ccc(/C(C#N)=C/c2ccccc2OC)cc1 | 47.8% (inactive)
O=S(=O)(O)c1ccc(Cl)cc1 | 101% (inactive)
N#CCc1csc(Cc2ccccc2)n1 | 99.1% (inactive)
O=C(/C=C/C=C/c1c(C2CC2)nc2ccccc2c1-c1ccc(F)cc1)c1cccs1 | 24.4% (inactive)
N#CC1=C(N)Oc2cc(N)ccc2C1c1cccnc1 (stereo unspecified) | 82.4% (inactive)
O=C(Cn1cc(CO)nn1)Nc1nc2ccccc2s1 | 109% (inactive)
CCn1c(SCCc2ccccc2)nnc1-c1nn(-c2ccc(Cl)cc2Cl)c(-c2ccc(Cl)cc2)c1C | 98% (inactive)
Cc1cc(C(C#N)c2ccc(Cl)cc2)c(Cl)cc1NC(=O)c1cc(I)cc(I)c1O (stereo unspecified) | 26% (inactive)
Cn1cnc([N+](=O)[O-])c1/C=C1\Oc2ccc(Br)cc2C1=O | 103% (inactive)
Cc1cc(Cl)ccc1Nc1nc(C(F)(F)F)ccc1C(=O)N/N=C/c1c(Cl)cccc1Cl | -22.1% (active)
